± gives the standard deviation of the averaged measurements. Whole data set: some 25,000 sequences, median “ln(normalized median fluorescence intensity)” near 8.6, cut for the highest 2% near 10. The entries come from a sample that favours the highest values as a whole.
test system: PfAP2-EXP AP2 domain (GST-tagged); experiment: gcPBM binding intensity (ln(normalized median fluorescence intensity)); higher = stronger DNA binding
Method in brief: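 The highest Masliner-normalised natural-log median intensity across replicate spots of either probe orientation is reported as binding intensity. GST-tagged P. falciparum DNA-binding domains expressed in E. coli were applied for 1 h to an Agilent 4 × 180k array of primer-extended double-stranded 36-bp intergenic genomic probes plus negative controls, and bound protein was detected with Alexa488 anti-GST antibody and scanned at 488 nm.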

Sequence | gcPBM binding intensity (ln)
GTTTTCTAGTGGGGGTGTACATATTTATATTTAATA [XGTACX_site8378] | 10.9 ± 0.34
AAATAAAGAAATATATGTACATATATATATATATAT [XGTACX_site5131] | 10.4 ± 0.28
ATATATTTTATACATACACACATATATATATTTTTT [CACACA_site3940] | 8.66 ± 0.33
TATATATATATATAATGTACATAATAATAATACATC [XGTACX_site5587] | 9.84 ± 0.26
AAAAAATAAATAAATACACACAAATATATATATATA [CACACA_site2543] | 10.2 ± 0.071
ATAAATATAAATATATGTACATATATATATATATAT [XGTACX_site7433] | 10.2 ± 0.15
AAAAGATAATTATGCACACACACACCCAGACACAAC [CACACA_site5428] | 9.11 ± 0.4
TACACAAGGGGAAAAATATATATATATATATATATA [TGCATGCA_negctrl_site217] | 10.2 ± 0.57
TAATTTCTTATGTATTGTACATATAATATATGATAT [XGTACX_site4898] | 8.52 ± 0.41
TATATATATATATATACATGCATATTTTTTATTTTT [TGCATGCA_site464] | 10.3 ± 0.31
TAAAATTTAAGTTATACACACTTAAGTAACATCATC [CACACA_site6395] | 8.72 ± 0.37
TATAAAATACTGTATCGATGGGGGAGGGCGCAGGGG [TGCATGCA_negctrl_site250] | 10.3 ± 0.11
AATAAATAAATAAGTACACACATATAAATATAAATA [CACACA_site6271] | 8.69 ± 0.27
CGCTCTCTTTAATATTGTACATATATATTATATATA [XGTACX_site7017] | 8.77 ± 0.35
ATATATATATATATAACACACGTGTATATATATGTA [CACACA_site3644] | 10.2 ± 0.23
AAAAAAAAAAAATACGTGCACTATGATATATTATAT | 8.95 ± 0.092
TTTAATAATATAATGTGTACTTAAAAATTTATATAT [XGTACX_site5821] | 8.29 ± 0.21
GGTTAGACGAAATATACATGCAATGGAAAATAAGTT [TGCATGCA_site23] | 9.42 ± 0.24
TAAATAAATACATACACACACATACATATATATATA [CACACA_site3129] | 9.86 ± 0.26
AAAAAAAAAAAAAAGCGTACAAATAAAATATATTTA [XGTACX_site7195] | 8.52 ± 0.49
AAAATAATAAATAAATGTACATATATATATATATAT [XGTACX_site3078] | 10.2 ± 0.47
CCCTCTTCTCTCATATCACACATGTCATCCTTATCC [CACACA_site5078] | 9.15 ± 0.42
TTATACACCTTTCATTGTACATATAATTTATATTCT [XGTACX_site8685] | 8.95 ± 0.33
ATTCTATATTTAAATGCATGCACTTTCTATTTTTTT [TGCATGCA_site435] | 10.6 ± 0.52
ATATTTAAATGGATCACACATATATATATATATATA [CACACA_site5255] | 10.3 ± 0.3
GTGTAGTTAAAAAAAAGTACAGATTTTTTTTTTTTT [XGTACX_site849] | 8.43 ± 0.092
ATATATATATATATATGTACATATTTTATAACTGTA [XGTACX_site5395] | 10.2 ± 0.33
AAAAAAAAAAAAAACACACACATATAATATATTTAA [CACACA_site1337] | 8.35 ± 0.38
TGGGTCTCTAACTGGTGTACTATTTACATATTATAC [XGTACX_site8593] | 8.75 ± 0.37
